# Source: publication PMC7862700, “An all-to-all approach to the identification of sequence-specific readers for epigenetic DNA modifications on cytosine”
# Columns and labels:
# Test in all cases: DAPPL (digital affinity profiling via proximity ligation, sequencing); 10 mM Tris-HCl pH 7.5, 50 mM NaCl, 1 mM DTT, 4% glycerol, room temperature, 30 min; GST-TFs on glutathione beads, 16-mer random dsDNA library, 0.1% formaldehyde crosslink after washing; high values mean tight binding
# [1] = target: T1, FEV (Homo sapiens, UniProt Q99581 1-238); conditions: protein: recombinant; tags: N-terminal GST; dsDNA, one strand shown
# T1 sequence: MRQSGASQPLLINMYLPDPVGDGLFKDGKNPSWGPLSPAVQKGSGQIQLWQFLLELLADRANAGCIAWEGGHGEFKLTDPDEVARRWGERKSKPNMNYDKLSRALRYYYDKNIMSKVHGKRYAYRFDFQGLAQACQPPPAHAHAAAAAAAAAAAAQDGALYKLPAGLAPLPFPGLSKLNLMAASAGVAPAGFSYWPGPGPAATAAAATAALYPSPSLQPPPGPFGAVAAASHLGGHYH
# Outline: (§1)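 The binding signal reported is, for every hexamer, its read frequency for a factor over its read frequency for the tag-only sample. Reads came from pools of yeast-expressed, GST-fused human transcription factors on glutathione beads, barcoded with DNA and mixed with that sample, which were incubated with 200 nmole of a random double-stranded 16-mer DNA library in Tris/NaCl/DTT/glycerol buffer at room temperature for 30 min. After washing, the pools were crosslinked with 0.1% formaldehyde, proximity-ligated with BsaI/T4 ligase for 1 h at 37 °C, PCR-amplified and sequenced on an Illumina NextSeq500.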
# [2] = target: ETV5 (Homo sapiens, UniProt P41161 1-510); conditions: protein: recombinant; tags: N-terminal GST; dsDNA, one strand shown
# Outline: as §1
# [3] = target: HSF1 (Homo sapiens, UniProt Q00613 1-529); conditions: protein: recombinant; tags: N-terminal GST; chain copies: 3; dsDNA, one strand shown
# Outline: as §1
# [4] = target: T2, SPIC (Homo sapiens, UniProt Q8N5J4 1-248); conditions: protein: recombinant; tags: N-terminal GST; dsDNA, one strand shown
# T2 sequence: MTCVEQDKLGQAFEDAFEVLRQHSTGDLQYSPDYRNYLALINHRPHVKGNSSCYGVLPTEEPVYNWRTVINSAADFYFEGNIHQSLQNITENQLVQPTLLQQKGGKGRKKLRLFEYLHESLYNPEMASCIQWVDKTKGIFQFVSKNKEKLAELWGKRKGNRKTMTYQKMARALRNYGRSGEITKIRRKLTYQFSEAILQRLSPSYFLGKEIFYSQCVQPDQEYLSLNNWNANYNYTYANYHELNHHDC
# Outline: as §1
# [5] = target: ELF4 (Homo sapiens, UniProt Q99607 1-663); conditions: protein: recombinant; tags: N-terminal GST; dsDNA, one strand shown
# Outline: as §1
# [6] = target: T3, ELK4 (Homo sapiens, UniProt P28324-2 1-405); conditions: protein: recombinant; tags: N-terminal GST; dsDNA, one strand shown
# T3 sequence: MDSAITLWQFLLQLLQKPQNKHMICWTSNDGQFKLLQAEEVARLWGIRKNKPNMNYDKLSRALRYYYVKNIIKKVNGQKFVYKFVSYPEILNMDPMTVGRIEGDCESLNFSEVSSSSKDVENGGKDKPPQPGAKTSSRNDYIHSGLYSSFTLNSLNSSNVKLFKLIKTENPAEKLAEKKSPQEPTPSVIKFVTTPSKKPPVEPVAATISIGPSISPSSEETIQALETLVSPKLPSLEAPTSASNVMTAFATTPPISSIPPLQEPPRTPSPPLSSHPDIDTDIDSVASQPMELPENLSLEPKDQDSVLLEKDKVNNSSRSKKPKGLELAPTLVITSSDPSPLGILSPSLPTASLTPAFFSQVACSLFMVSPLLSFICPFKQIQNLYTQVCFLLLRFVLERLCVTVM
# Outline: as §1
# [7] = target: T4, ETV2 (Homo sapiens, UniProt O00321 1-342); conditions: protein: recombinant; tags: N-terminal GST; dsDNA, one strand shown
# T4 sequence: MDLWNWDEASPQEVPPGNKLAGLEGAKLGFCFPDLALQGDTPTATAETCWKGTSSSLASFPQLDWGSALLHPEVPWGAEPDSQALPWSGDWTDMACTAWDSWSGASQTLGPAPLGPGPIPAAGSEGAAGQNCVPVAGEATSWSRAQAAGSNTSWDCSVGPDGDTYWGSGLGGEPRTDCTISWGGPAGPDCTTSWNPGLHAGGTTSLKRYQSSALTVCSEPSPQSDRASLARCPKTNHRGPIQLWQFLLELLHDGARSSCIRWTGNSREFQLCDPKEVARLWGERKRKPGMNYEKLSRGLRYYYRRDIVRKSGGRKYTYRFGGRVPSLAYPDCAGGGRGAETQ
# Outline: as §1
# [8] = target: T5, ELF3 (Homo sapiens, UniProt P78545 1-371); conditions: protein: recombinant; tags: N-terminal GST; dsDNA, one strand shown
# T5 sequence: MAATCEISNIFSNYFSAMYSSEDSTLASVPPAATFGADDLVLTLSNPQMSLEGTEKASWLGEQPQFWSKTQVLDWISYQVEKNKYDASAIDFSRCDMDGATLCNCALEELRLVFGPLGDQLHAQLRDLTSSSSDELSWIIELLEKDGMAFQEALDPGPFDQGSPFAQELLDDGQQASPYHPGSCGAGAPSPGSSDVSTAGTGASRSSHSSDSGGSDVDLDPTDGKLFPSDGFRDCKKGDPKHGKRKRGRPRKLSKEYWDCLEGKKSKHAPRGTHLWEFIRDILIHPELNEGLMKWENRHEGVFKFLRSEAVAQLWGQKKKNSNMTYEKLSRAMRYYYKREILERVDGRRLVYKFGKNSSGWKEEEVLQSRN
# Outline: as §1
# [9] = target: CRX (Homo sapiens, UniProt O43186 1-299); conditions: protein: recombinant; tags: N-terminal GST; dsDNA, one strand shown
# Outline: as §1
# [10] = target: ETV1 (Homo sapiens, UniProt P50549 1-477); conditions: protein: recombinant; tags: N-terminal GST; dsDNA, one strand shown
# Outline: as §1
# [11] = target: T6, ERF (Homo sapiens, UniProt P50548 1-548); conditions: protein: recombinant; tags: N-terminal GST; dsDNA, one strand shown
# T6 sequence: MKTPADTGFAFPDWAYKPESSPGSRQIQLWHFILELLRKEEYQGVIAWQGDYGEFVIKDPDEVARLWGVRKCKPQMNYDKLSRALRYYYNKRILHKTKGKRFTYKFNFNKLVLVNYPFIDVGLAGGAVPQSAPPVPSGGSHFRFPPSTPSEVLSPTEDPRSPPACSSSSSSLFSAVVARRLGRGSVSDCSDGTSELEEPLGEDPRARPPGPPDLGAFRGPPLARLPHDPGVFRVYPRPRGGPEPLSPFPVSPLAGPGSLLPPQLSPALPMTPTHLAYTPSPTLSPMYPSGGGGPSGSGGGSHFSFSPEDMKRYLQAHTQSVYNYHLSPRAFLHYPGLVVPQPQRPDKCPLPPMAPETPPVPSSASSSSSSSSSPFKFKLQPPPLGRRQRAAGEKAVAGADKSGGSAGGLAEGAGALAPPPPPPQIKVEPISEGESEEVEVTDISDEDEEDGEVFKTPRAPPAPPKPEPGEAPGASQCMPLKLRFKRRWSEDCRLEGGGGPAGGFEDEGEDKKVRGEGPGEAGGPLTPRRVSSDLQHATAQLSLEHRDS
# Outline: as §1
# [12] = target: T7, ETV3L (Homo sapiens, UniProt Q6ZN32 1-361); conditions: protein: recombinant; tags: N-terminal GST; dsDNA, one strand shown
# T7 sequence: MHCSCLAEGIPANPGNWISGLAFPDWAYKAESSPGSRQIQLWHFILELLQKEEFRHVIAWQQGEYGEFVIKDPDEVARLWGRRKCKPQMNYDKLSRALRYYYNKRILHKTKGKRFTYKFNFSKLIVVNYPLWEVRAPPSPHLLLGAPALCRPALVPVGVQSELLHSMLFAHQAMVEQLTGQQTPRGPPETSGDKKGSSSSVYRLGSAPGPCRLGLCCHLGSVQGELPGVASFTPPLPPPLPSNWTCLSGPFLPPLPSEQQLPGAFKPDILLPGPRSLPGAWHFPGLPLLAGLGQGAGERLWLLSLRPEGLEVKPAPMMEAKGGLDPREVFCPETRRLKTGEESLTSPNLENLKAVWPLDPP
# Outline: as §1
# [13] = target: T8, ETS2 (Homo sapiens, UniProt P15036 1-469); conditions: protein: recombinant; tags: N-terminal GST; dsDNA, one strand shown
# T8 sequence: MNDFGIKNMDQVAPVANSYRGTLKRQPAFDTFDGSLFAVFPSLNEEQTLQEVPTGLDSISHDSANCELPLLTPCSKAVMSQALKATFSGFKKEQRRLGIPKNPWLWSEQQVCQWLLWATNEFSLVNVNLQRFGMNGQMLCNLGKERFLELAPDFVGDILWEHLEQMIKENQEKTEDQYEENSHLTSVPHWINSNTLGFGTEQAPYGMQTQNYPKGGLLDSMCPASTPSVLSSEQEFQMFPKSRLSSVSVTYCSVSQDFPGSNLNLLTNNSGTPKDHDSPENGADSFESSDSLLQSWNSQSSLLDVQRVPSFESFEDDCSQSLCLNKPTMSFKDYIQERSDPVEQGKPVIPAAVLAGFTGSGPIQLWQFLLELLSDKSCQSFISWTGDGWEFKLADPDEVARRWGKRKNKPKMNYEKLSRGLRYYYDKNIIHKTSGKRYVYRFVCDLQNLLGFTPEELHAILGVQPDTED
# Outline: as §1
# [14] = target: T9, SPDEF (Homo sapiens, UniProt O95238 1-335); conditions: protein: recombinant; tags: N-terminal GST; dsDNA, one strand shown
# T9 sequence: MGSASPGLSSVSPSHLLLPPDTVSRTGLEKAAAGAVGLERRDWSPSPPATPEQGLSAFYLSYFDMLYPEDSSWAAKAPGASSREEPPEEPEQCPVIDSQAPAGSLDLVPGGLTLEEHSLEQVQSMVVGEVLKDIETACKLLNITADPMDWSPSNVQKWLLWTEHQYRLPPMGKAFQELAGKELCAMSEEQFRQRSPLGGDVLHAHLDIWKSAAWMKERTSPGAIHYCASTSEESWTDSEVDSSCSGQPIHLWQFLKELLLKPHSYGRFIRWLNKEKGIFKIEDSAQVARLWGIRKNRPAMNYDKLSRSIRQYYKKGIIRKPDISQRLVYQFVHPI
# Outline: as §1
# [15] = target: T10, ETV7 (Homo sapiens, UniProt Q9Y603 1-341); conditions: protein: recombinant; tags: N-terminal GST; dsDNA, one strand shown
# T10 sequence: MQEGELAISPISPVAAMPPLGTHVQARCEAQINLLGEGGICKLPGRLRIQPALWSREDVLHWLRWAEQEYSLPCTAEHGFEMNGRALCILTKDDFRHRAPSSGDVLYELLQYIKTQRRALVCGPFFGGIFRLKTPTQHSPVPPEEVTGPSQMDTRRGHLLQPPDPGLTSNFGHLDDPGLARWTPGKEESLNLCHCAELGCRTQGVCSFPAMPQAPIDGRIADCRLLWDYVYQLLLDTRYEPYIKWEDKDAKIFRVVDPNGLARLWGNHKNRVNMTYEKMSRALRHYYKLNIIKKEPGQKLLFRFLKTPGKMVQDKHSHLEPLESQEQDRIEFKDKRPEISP
# Outline: as §1
# [16] = target: T11, ELF5 (Homo sapiens, UniProt Q9UKW6-2 1-255); conditions: protein: recombinant; tags: N-terminal GST; dsDNA, one strand shown
# T11 sequence: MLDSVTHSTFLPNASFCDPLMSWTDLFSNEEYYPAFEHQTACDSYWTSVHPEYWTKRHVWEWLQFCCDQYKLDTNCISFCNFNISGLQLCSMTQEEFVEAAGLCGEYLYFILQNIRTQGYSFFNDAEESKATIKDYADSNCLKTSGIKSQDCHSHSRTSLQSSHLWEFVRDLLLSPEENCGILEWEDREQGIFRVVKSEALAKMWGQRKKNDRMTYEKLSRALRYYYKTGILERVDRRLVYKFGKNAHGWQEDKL
# Outline: as §1
# [17] = target: T12, ETV3 (Homo sapiens, UniProt P41162-2 1-143); conditions: protein: recombinant; tags: N-terminal GST; dsDNA, one strand shown
# T12 sequence: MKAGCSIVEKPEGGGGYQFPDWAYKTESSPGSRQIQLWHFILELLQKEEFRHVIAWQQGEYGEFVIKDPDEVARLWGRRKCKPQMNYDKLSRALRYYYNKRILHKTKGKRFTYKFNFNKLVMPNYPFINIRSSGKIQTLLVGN
# Outline: as §1
# [18] = target: ETV6 (Homo sapiens, UniProt P41212 1-452); conditions: protein: recombinant; tags: N-terminal GST; dsDNA, one strand shown
# Outline: as §1
# ETV5, sequence (P41161 whole entry): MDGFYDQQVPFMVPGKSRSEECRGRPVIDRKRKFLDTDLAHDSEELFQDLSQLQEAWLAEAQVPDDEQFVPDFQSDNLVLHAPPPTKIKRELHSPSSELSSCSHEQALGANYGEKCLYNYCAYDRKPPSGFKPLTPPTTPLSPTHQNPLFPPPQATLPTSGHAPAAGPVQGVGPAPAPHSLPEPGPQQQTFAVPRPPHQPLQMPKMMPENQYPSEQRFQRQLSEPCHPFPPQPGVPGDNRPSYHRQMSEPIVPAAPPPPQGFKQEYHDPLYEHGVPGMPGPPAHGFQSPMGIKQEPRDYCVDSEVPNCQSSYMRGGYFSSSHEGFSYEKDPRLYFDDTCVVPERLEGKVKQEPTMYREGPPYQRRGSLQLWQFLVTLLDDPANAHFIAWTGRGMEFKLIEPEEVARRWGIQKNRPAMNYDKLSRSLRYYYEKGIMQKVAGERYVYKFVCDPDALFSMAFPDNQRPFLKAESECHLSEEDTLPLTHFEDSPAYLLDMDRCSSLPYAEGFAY
# ETV1, sequence (P50549 whole entry): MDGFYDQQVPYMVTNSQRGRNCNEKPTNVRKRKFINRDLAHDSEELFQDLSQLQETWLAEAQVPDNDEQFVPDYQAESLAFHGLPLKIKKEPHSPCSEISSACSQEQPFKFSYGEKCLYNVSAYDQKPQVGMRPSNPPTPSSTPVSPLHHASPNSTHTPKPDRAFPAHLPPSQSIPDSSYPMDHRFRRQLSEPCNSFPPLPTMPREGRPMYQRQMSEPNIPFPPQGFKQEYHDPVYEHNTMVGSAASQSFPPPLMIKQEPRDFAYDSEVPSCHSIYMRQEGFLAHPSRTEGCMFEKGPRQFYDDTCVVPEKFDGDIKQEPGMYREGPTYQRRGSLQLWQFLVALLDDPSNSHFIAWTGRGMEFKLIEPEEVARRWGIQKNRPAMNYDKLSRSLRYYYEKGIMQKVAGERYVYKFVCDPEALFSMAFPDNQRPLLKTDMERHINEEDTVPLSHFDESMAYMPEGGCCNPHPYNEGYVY
# ETV6, sequence (P41212 whole entry): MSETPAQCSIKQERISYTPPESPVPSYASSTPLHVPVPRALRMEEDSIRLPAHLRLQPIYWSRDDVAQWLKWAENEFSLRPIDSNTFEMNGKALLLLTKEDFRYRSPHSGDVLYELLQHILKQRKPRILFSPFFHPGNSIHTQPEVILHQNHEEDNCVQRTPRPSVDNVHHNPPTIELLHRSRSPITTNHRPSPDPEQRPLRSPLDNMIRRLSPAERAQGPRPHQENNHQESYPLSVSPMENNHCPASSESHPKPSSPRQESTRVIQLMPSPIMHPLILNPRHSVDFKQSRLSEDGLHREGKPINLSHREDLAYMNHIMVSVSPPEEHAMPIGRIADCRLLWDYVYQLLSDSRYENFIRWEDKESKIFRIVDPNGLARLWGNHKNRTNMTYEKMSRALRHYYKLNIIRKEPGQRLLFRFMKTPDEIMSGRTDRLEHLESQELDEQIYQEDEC
# CRX, sequence (O43186 whole entry): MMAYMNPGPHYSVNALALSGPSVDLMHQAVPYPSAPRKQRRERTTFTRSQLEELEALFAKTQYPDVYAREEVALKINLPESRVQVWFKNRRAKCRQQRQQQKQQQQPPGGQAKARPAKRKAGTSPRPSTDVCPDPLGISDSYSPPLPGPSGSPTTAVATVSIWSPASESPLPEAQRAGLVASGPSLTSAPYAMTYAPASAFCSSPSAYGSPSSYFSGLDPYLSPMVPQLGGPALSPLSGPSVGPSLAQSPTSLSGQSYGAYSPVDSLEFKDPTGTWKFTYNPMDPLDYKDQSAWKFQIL
# ELF4, sequence (Q99607 whole entry): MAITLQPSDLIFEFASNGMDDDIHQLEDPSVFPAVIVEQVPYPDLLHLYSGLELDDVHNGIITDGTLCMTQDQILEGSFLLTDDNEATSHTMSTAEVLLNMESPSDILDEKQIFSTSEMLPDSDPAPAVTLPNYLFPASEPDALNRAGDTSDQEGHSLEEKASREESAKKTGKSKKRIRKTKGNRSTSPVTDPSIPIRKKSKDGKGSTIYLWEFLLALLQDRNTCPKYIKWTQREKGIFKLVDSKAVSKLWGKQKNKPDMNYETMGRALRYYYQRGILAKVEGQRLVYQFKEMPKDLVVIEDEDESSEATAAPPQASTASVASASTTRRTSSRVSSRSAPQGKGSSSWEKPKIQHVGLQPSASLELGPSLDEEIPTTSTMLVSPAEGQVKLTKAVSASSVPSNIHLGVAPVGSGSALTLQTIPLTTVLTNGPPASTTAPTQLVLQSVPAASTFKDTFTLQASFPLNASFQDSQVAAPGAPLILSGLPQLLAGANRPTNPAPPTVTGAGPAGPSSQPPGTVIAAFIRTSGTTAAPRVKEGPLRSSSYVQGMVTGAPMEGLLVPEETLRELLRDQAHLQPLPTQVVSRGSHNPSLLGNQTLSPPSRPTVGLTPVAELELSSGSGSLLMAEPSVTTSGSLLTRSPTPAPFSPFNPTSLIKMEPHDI
# HSF1, sequence (Q00613 whole entry): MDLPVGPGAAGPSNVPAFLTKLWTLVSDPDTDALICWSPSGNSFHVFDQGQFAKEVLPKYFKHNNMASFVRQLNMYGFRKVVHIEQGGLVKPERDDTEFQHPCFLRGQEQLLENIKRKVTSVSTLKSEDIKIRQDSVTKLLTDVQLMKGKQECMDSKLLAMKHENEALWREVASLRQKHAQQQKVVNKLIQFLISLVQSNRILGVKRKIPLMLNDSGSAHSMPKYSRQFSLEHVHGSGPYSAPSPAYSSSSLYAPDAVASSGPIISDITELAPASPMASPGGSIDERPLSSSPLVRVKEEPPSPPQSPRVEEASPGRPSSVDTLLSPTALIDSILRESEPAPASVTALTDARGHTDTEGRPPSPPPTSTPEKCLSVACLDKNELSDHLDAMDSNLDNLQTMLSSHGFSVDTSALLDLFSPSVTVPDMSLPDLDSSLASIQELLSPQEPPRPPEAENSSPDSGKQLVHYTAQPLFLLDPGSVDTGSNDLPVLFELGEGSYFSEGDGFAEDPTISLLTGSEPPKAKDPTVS
sequence,measurement,setting,value
ATATGC,binding signal,[1],"1.11 fold enrichment (6-mer frequency, TF over GST control)"
same,binding signal,[2],"1.15 fold enrichment (6-mer frequency, TF over GST control)"
same,binding signal,[3],"1.01 fold enrichment (6-mer frequency, TF over GST control)"
same,binding signal,[4],"1.4 fold enrichment (6-mer frequency, TF over GST control)"
same,binding signal,[5],"1.1 fold enrichment (6-mer frequency, TF over GST control)"
same,binding signal,[6],"1.28 fold enrichment (6-mer frequency, TF over GST control)"
same,binding signal,[7],"1.06 fold enrichment (6-mer frequency, TF over GST control)"
same,binding signal,[8],"1.09 fold enrichment (6-mer frequency, TF over GST control)"
same,binding signal,[9],"1.01 fold enrichment (6-mer frequency, TF over GST control)"
same,binding signal,[10],"1.11 fold enrichment (6-mer frequency, TF over GST control)"
same,binding signal,[11],"1.15 fold enrichment (6-mer frequency, TF over GST control)"
same,binding signal,[12],"1.11 fold enrichment (6-mer frequency, TF over GST control)"
same,binding signal,[13],"1.19 fold enrichment (6-mer frequency, TF over GST control)"
same,binding signal,[14],"1.14 fold enrichment (6-mer frequency, TF over GST control)"
same,binding signal,[15],"1.11 fold enrichment (6-mer frequency, TF over GST control)"
same,binding signal,[16],"1.12 fold enrichment (6-mer frequency, TF over GST control)"
same,binding signal,[17],"1.16 fold enrichment (6-mer frequency, TF over GST control)"
same,binding signal,[18],"1.12 fold enrichment (6-mer frequency, TF over GST control)"
